Data as given in PubChem BioAssay AID1159580 (chemical genetic matrix, 2015).
Several values for one entry are separate records, joined by “and”; a condition that tells them apart may be missing. Identical values can stand only once. The whole screen tested about 5,500 compounds, of which about 2,000 (36%) were called active. Not shown: some 18% with an inconclusive outcome. No stated cut-off is given here; in the data, active means normalized growth mostly below about 0.91 (no sharp cut-off); inconclusive means no clear call, values can overlap the other calls; inactive means mostly above about 0.92. The list shows a part of the results.

Assay: chemical genetic growth profiling, strain panel (AID 1159580);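 further: tested at 20 µM; growth read once vehicle control cultures reached saturation at 30 °C; 1 = growth at the plate median or of vehicle wells; lower values mean less growth of the strain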
Settings: S. cerevisiae deletion strains, growth OD

Measured: normalized growth

CC1CCc2cc(F)cc3c(=O)c(C(=O)O)cn1c23 (configuration not stated)
inactive: locus YAL013W, strain DEP1, active compounds read low 0.985 | locus YAL021C, strain ccr4, active compounds read low 0.967 | locus YAL026C, strain drs2, active compounds read low 0.981 | locus YAL030W, strain snc1, active compounds read low 0.989 | locus YBL061C, strain skt5, active compounds read low 0.985 | locus YBR009C, strain hhf1, active compounds read low 0.987 | locus YBR021W, strain FUR4, active compounds read low 0.943 | locus YBR023C, strain chs3, active compounds read low 0.975 | locus YBR171W, strain sec66, active compounds read low 0.979 | locus YBR229C, strain ROT2, active compounds read low 0.98 | locus YBR231C, strain swc5, active compounds read low 0.997 | locus YBR279W, strain paf1, active compounds read low 0.985 | locus YCL011C, strain gbp2, active compounds read low 0.988 | locus YCL016C, strain dcc1, active compounds read low 0.977 | locus YCL029C, strain bik1, active compounds read low 0.925 | locus YCL061C, strain MRC1, active compounds read low 0.989 | locus YCL069W, strain vba3, active compounds read low 0.992 | locus YCR088W, strain abp1, active compounds read low 0.999 | locus YDL005C, strain med2, active compounds read low 0.995 | locus YDL035C, strain GPR1, active compounds read low 1 | locus YDL040C, strain nat1, active compounds read low 0.999 | locus YDL074C, strain BRE1, active compounds read low 0.972 | locus YDL101C, strain DUN1, active compounds read low 0.974 | locus YDL134C, strain PPH21, active compounds read low 0.975 | locus YDL185W, strain tfp1, active compounds read low 0.981 | locus YDL192W, strain arf1, active compounds read low 0.967 | locus YDR001C, strain nth1, active compounds read low 0.992 | locus YDR069C, strain doa4, active compounds read low 1 | locus YDR101C, strain arx1, active compounds read low 0.962 | locus YDR137W, strain rgp1, active compounds read low 0.942 | locus YDR150W, strain NUM1, active compounds read low 0.981 | locus YDR159W, strain sac3, active compounds read low 1.01 | locus YDR162C, strain NBP2, active compounds read low 0.991 | locus YDR195W, strain ref2 0.99 | locus YDR297W, strain sur2, active compounds read low 0.997 | locus YDR318W, strain mcm21, active compounds read low 0.97 | locus YDR334W, strain swr1, active compounds read low 0.986 | locus YDR335W, strain msn5, active compounds read low 0.991 | locus YDR388W, active compounds read low 0.952 | locus YDR392W, strain spt3, active compounds read low 0.941 | locus YDR502C, strain sam2, active compounds read low 0.984 | locus YEL003W, strain gim4, active compounds read low 1 | locus YEL037C, strain rad23, active compounds read low 0.993 | locus YEL061C, strain CIN8 (second series), active compounds read low 0.993 | locus YEL061C, strain CIN8, active compounds read low 0.985 | locus YER015W, strain faa2, active compounds read low 0.982 | locus YER016W, strain bim1, active compounds read low 1 | locus YER110C, active compounds read low 0.976 | locus YER111C, strain swi4, active compounds read low 0.984 | locus YER155C, strain BEM2 (second series), active compounds read low 0.994 | locus YER155C, strain BEM2, active compounds read low 0.975 | locus YER167W, strain BCK2, active compounds read low 0.988 | locus YFR010W, strain ubp6, active compounds read low 0.984 | locus YGL078C, strain dbp3, active compounds read low 0.969 | locus YGL086W, strain mad1, active compounds read low 0.987 | locus YGL167C, strain pmr1, active compounds read low 0.993 | locus YGL173C, strain kem1, active compounds read low 0.991 | locus YGL227W, strain vid30, active compounds read low 0.985 | locus YGL240W, strain doc1, active compounds read low 0.991 | locus YGL248W, strain PDE1, active compounds read low 0.984 | locus YGL253W, strain hxk2, active compounds read low 0.995 | locus YGR078C, strain PAC10, active compounds read low 0.974 | locus YGR135W, strain pre9, active compounds read low 0.974 | locus YGR229C, strain SMI1, active compounds read low 1.01 | locus YGR252W, strain gcn5, active compounds read low 1.04 | locus YHR013C, strain ard1, active compounds read low 0.965 | locus YHR027C, strain rpn1, active compounds read low 0.985 | locus YHR030C, strain SLT2, active compounds read low 0.982 and 0.978 | locus YHR079C, strain IRE1 (second series), active compounds read low 0.955 | locus YHR079C, strain IRE1, active compounds read low 0.988 | locus YHR094C, strain hxt1, active compounds read low 0.983 | locus YHR129C, strain ARP1, active compounds read low 0.977 | locus YHR142W, strain chs7, active compounds read low 0.981 | locus YHR200W, strain rpn10, active compounds read low 0.969 | locus YIL066C, strain RNR3, active compounds read low 0.974 | locus YIL073C, strain SPO22, active compounds read low 0.991 | locus YIL125W, strain kgd1, active compounds read low 0.985 | locus YIR030C, strain dcg1, active compounds read low 0.972 | locus YJL092W, strain hpr5, active compounds read low 0.988 | locus YJL095W, strain BCK1 (second series), active compounds read low 0.989 | locus YJL095W, strain BCK1, active compounds read low 0.948 and 0.982 | locus YJL115W, strain asf1, active compounds read low 0.983 | locus YJL129C, strain trk1, active compounds read low 1 | locus YJL134W, strain LCB3, active compounds read low 0.984 | locus YJL154C, strain vps35, active compounds read low 0.991 | locus YJL164C, strain tpk1, active compounds read low 0.988 | locus YJL166W, strain qcr8, active compounds read low 0.981 | locus YJL168C, strain set2, active compounds read low 0.967 | locus YJL187C, strain SWE1 (second series), active compounds read low 0.954 | locus YJL187C, strain SWE1, active compounds read low 0.989 | locus YJR043C, strain POL32, active compounds read low 0.979 | locus YJR066W, strain TOR1, active compounds read low 0.897
